Experiment [1] in a line: signal quenchers or enhancers, Cy5 substrate/SSB – biochemical, NIH Clinical Collection, E. coli SSB, artefact control for HCV NS3 helicase inhibitor project (AID 743268). To be noted: Cy5-oligo bound E. coli SSB, fluorescence interference.
Experiment [2] relates to Hepatitis C virus NS3 helicase. The experiment in a line: blockers of NS3h binding to DNA – biochemical, fluorescence polarization, NIH Clinical Collection, primary screen (AID 743270). To be noted: NS3 helicase binding to Cy5-dT15 DNA, stronger effect = higher value, concentration not given here. For orientation: Fluorescence polarisation rises when a labelled molecule tumbles more slowly, as on binding a larger partner.

In experiment [3] the target is Single-stranded DNA-binding protein (Escherichia coli (strain K12)) (UniProt P0AGE0). The experiment in a line: SSB-ssDNA binding inhibitors – biochemical, fluorescence polarization, NIH Clinical Collection, counter-screen for HCV NS3 helicase inhibitor project (AID 743271; in the data active means inhibition above about 28%). To be noted: E. coli SSB-DNA binding, stronger effect = higher value, concentration not given here.
Experiment [4] can be described thus: compounds distorting NS3 helicase fluorescence signal – biochemical, NIH Clinical Collection, artefact control for HCV NS3 helicase inhibitor project (AID 743272).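 Further: HCV NS3 helicase with a Cy5 labelled single stranded DNA probe.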 To be noted: fluorescence interference counterscreen, HCV NS3 helicase assay; stronger effect = lower value. A general note: Counterscreens check selectivity or assay interference.
Experiment [5] relates to Neuropilin-2 / VEGF-C interaction (human). The experiment in a line: small molecules blocking Neuropilin-2/VEGF-C interaction – biochemical, microplate binding format, z-score (AID 743281). To be noted: microplate NRP2/VEGF-C binding assay; stronger effect = lower value.
Experiment [6] is described as follows: viability loss in pontine glioma line – cell-based, SU-DIPG-XVII, MIPE5.0, CellTiter-Glo, qHTS, dose response (AID 1347060; cut-off not given, nearly all actives have AC50 up to about 26 µM). To be noted: CellTiter-Glo ATP luminescence.
Experiment [7] can be described thus: viability loss in pontine glioma line – cell-based, SU-DIPG-XIII, MIPE4.0, CellTiter-Glo, qHTS, dose response (AID 1347061; cut-off not given, nearly all actives have AC50 up to about 37 µM;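 further: cells exposed to compound for 48 hours before readout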). To be noted: CellTiter-Glo ATP luminescence. (In ATP-based viability assays light output follows the ATP content of the culture.)
Experiment [8] can be described thus: viability loss in pontine glioma line – cell-based, JHH-DIPG-1, MIPE4.0, CellTiter-Glo, qHTS, dose response (AID 1347062; cut-off not given, nearly all actives have AC50 up to about 27 µM). To be noted: JHH-DIPG-1 viability, CellTiter-Glo ATP luminescence.
Experiment [9] in a line: viability loss in pontine glioma line – cell-based, SU-DIPG-IV, MIPE4.0, CellTiter-Glo, qHTS, dose response (AID 1347063; cut-off not given, nearly all actives have AC50 up to about 30 µM;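 further: compound exposure lasted 48 hours before the viability readout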). To be noted: CellTiter-Glo ATP luminescence.
A short description of experiment [10]: growth inhibition of DIPG cells – cell-based, MIPE4.0 library, CellTiter-Glo luminescence, qHTS (AID 1347066; cut-off not given, nearly all actives have AC50 up to about 30 µM;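 further: cells exposed to compound for 48 hours before readout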). To be noted: SU-DIPG-VI viability, CellTiter-Glo ATP luminescence.
A short description of experiment [11]: JHH-DIPG-1 glioma cell viability, MIPE5.0 library, CellTiter-Glo luminescence, qHTS (AID 1347067; cut-off not given, nearly all actives have AC50 up to about 26 µM;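 further: cells exposed to compound for 48 hours before readout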). To be noted: JHH-DIPG-1 glioma viability, CellTiter-Glo ATP luminescence.
Experiment [12] in a line: growth inhibition of DIPG cells – cell-based, MIPE5.0 library, qHTS (AID 1347068; cut-off not given, nearly all actives have IC50 up to about 30 µM). To be noted: SU-DIPG-XXV viability.
The next experiment relates to F380Y/beta1. The experiment in a line: BK channel mutant inhibitors and activators – cell-based, U2OS BacMam, thallium flux, beta subunits, selectivity assay, profiling panel (AID 1259406;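 active means thallium flux through the channel raised or lowered by more than 3 SD from vehicle-only wells, actives on both sides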;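 further: initial slope of Thallos dye fluorescence rise after thallium is added; log ratio against the mean of 0.3% DMSO vehicle wells on the same plate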). To be noted: U2OS BacMam BK variants, at 30 µM.
The test system of the next experiment is F380Y/beta4. The description is as above. To be noted: U2OS BacMam BK variants, at 30 µM.
The next experiment relates to R275C/beta4. Described as above. To be noted: U2OS BacMam BK variants, at 30 µM.
The test system of experiment [13] is Aerobactin synthetase IucA (Klebsiella pneumoniae). The experiment in a line: inhibition of K. pneumoniae IucA enzyme – biochemical, Tocris library, absorbance (AID 1345561).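 Further: 100% = enzyme without compound and 0% = no enzyme.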 To be noted: purified IucA enzyme assay, absorbance (OD) read-out; stronger effect = lower value;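 tested at 8 µM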.

Where “and” joins values, the source holds several entries; their conditions need not be identical. Equal entries are not always repeated. Values without a mark were called inactive. Inconclusive results are not listed. Calls of active or inactive are those of the source. Unless noted, how the calls were made is not given here.

Turning to `CNCC(O)c1ccc(O)cc1` (stereo not drawn), the fluorescence ratio in [1] is 0.99; in experiment [4], 0.96. Also, the inhibition in experiment [2] was -1.09%; in experiment [3], -0.39%. Besides, the z-score in [5] is -0.502. The outcome in experiment [6], in [7], in experiment [8], in experiment [9], in experiment [10] and in [11] was inactive. Besides, the call in [12] was inactive. Besides, the log fold change Tl+ flux in the experiment on F380Y/beta1 was -4.2e-05; with F380Y/beta4, -0.01; with R275C/beta4 it was -0.013.

Consider `CCC(COC(=O)c1cc(OC)c(OC)c(OC)c1)(c1ccccc1)N(C)C` (stereo not drawn), for which the fluorescence ratio in experiment [1] and in experiment [4] was 0.98 in each case. Also, the inhibition in [2] was -1.19%; in experiment [3], -0.87%. In addition, the z-score in experiment [5] was -1.07. For the same molecule, the values for the log fold change Tl+ flux in the experiment with F380Y/beta1, with F380Y/beta4 and with R275C/beta4 were -0.135 (active), -0.301 (active) and -0.198 (active), respectively.

In the case of `COc1cc(N)c(Cl)cc1C(=O)NC1CN2CCC1CC2` (stereo not drawn), the fluorescence ratio was 0.94 in experiment [1] and 0.87 in experiment [4]. Also, the figures for the inhibition in experiment [2] and in experiment [3] were -2.77% and 9.91%, respectively. Moreover, in experiment [5], the z-score is -0.38. In addition, in experiment [13], the remaining activity was 124%.

Regarding `NC1=NC(=O)C(c2ccccc2)O1` (stereo not drawn), the figures for the fluorescence ratio in [1] and in [4] were 1.02 and 0.93, respectively. Besides, the inhibition in experiment [2] was 2.77%; in experiment [3], 1.44%. In addition, the z-score in [5] was -1.08. The log fold change Tl+ flux in the experiment on F380Y/beta1 is -0.0441; in the experiment with F380Y/beta4, 0.00709; in the experiment on R275C/beta4, -0.0245.

With `CN[C@@H]1C[C@@H](c2ccc(Cl)c(Cl)c2)c2ccccc21`, the fluorescence ratio is 0.98 in experiment [1] and 0.97 in experiment [4]. Moreover, the inhibition in experiment [2] is -3.56%; in [3] it was -3.95%. In addition, in [5], the z-score was 0.266. Besides, the remaining activity in experiment [13] was 118%.

Regarding `CC[C@@H](CO)NC(=O)[C@@H]1C=C2c3cccc4c3c(cn4C)C[C@H]2N(C)C1`, the remaining activity in experiment [13] was 121%.

For `CCN(CC)CCOC(=O)C(O)(c1ccccc1)c1ccccc1`, the figures for the fluorescence ratio in [1] and in [4] were 0.99 and 0.98, respectively. The inhibition is -1.19% in [2] and -0.87% in experiment [3]. Besides, the z-score in [5] was 0.28. Further, the log fold change Tl+ flux in the experiment with F380Y/beta1 was -0.00425; in the experiment with F380Y/beta4, 0.0464; in the experiment with R275C/beta4 it was 0.00187.

On to `CN1C(=O)COc2c(C(=O)NC3CN4CCC3CC4)cc(Cl)cc21` (stereo not drawn), for which the fluorescence ratio in experiment [1] is 1.03; in [4], 1.02. Besides, the inhibition in experiment [2] is 2.77%; in experiment [3], 3.75%. For the same molecule, the z-score in experiment [5] was 0.29. Besides, the outcome in experiment [6], in [7], in [8], in experiment [9] and in experiment [12] was inactive. Besides, the log fold change Tl+ flux in the experiment on F380Y/beta1 was 0.0287; with F380Y/beta4, 0.0243; in the experiment with R275C/beta4 it was -0.016.

Regarding `C#CCN(C)[C@H](C)Cc1ccccc1`, the fluorescence ratio in [1] is 0.95 and 0.99; in [4], 0.9 and 0.99. The inhibition is -5.15% and -7.73% in [2]; 2.21% and -4.29% in [3]. Further, the z-score in [5] was -0.865. Besides, the molecule was called inactive in [6], in experiment [7], in experiment [8], in experiment [9], in experiment [11] and in [12]. For the same molecule, the results for the log fold change Tl+ flux in the experiment with F380Y/beta1, in the experiment with F380Y/beta4 and with R275C/beta4 were 0.0474, 0.0201 and -0.0396, respectively.

`COc1ccc(C(=O)N2CCCC2=O)cc1`: the remaining activity in experiment [13] is 97.7%. Also, the result in experiment [6], in [7], in experiment [8], in [9], in [10] and in experiment [11] was inactive. Also, in [12], the call was inactive.

As to `NP(N)(=O)NC(=O)c1ccc(F)cc1`, the remaining activity in [13] is 91.8%.

For `NC(=O)OCCCc1ccccc1`, the fluorescence ratio is 1.07 in experiment [1] and 1.03 in [4]. In addition, the inhibition in [2] was 0.4%; in experiment [3] it was -1.64%. The z-score in experiment [5] is -0.636. Moreover, the values for the log fold change Tl+ flux with F380Y/beta1, in the experiment on F380Y/beta4 and in the experiment on R275C/beta4 were 0.00909, 0.0583 and -0.0265, respectively.

Take `Nc1ccncc1`: the remaining activity in experiment [13] was 127%.

Regarding `CC[C@]1(O)CC[C@H]2[C@@H]3CCC4=CCCC[C@@H]4[C@H]3CC[C@@]21C`, the fluorescence ratio in experiment [1] and in [4] was 1.02 each time. In addition, the figures for the inhibition in experiment [2] and in [3] were -2.77% and 1.44%, respectively. Moreover, the figures for the log fold change Tl+ flux in the experiment with F380Y/beta1, with F380Y/beta4 and in the experiment on R275C/beta4 were -0.128 (active), -0.128 (active) and 0.243 (active), respectively.

On to `CN1C(=O)CN=C(c2ccccc2)c2cc([N+](=O)[O-])ccc21`, for which the fluorescence ratio in experiment [1] is 1.07; in experiment [4] it was 1.04. For the same molecule, the inhibition was 5.94% in experiment [2] and 1.44% in [3]. In experiment [5], the z-score is -0.553. Also, the figures for the log fold change Tl+ flux in the experiment with F380Y/beta1, in the experiment on F380Y/beta4 and in the experiment on R275C/beta4 were -0.0526, 0.0228 and 0.0115, respectively.

On to `Cc1cccc(C)c1NC(=O)CN1CCCC1=O`, for which the molecule was classed as inactive in [7], in experiment [8], in experiment [9], in experiment [11] and in experiment [12].

Turning to `c1ccc(C2CC2)c(OCC2=NCCN2)c1`, the remaining activity in [13] was 102%.

Broadly, the inhibition is the drop in the measured response relative to a control, in per cent. Broadly, the remaining activity is the signal under treatment as a percentage of the control signal.

The values are drawn from PubChem BioAssay.
